The list is not random: actives were taken first. Their share in the collection is about 1%.
HUVEC tox TNFa: HUVEC cytotoxicity counter-screen, TNF alpha stimulated. HUVEC TNFalpha-stimulated, Hoechst cell count, imaging. cell count reduction, % at 2 µM. 93,000 compounds, 0.17% hits. AID 848;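 active means cell count reduction exceeding the screen mean by over 5 SD, scaled to untreated wells per plate, cut at about 78% in these data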;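 further: cells counted after 24 h of TNF alpha exposure following the 1 h pretreatment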
F-actin modifier: modifiers of cytoskeleton assembly; HUVEC TNFa F-actin phalloidin imaging, high content; inhibition, % at 2 µM; 91,000 compounds, 0.18% hits; AID 836;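 active means inhibition above the batch mean plus 3 SD and confirmed as a hit by visual image inspection, cut at about 30% in these data, passing the limit was not always enough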
VCAM1 TNFa inh: reduces TNF alpha induced VCAM1 expression in HUVEC; inhibition, % at 2 µM; HUVEC TNFa-induced VCAM-1 immunofluorescence, high-content imaging; 95,000 compounds, 0.48% hits;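 active means inhibition above the batch mean plus 3 SD, with images confirmed as a hit by eye, cut at about 37% in these data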
E-sel TNF inh: TNF alpha driven E-selectin expression inhibition | HUVEC TNFa-induced E-selectin immunofluorescence, high content | inhibition, % at 2 µM | 120,000 compounds, 0.71% hits | AID 1246;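 active means inhibition above the batch mean plus 3 SD, and confirmed as a hit on visual image review, cut at about 43% in these data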
Each line names hits and unclear results; the compound was inactive in the other large screens.

CN(C)c1ccc(C(=O)c2ccc(N(C)C)c3ccccc23)cc1	HUVEC tox TNFa 84, VCAM1 TNFa inh 99
Clc1ccc(C2=Nn3c(nnc3-c3cccnc3)SC2)s1	VCAM1 TNFa inh 78.4 (no result: E-sel TNF inh)
CCN(Cc1ccccc1)C(=O)Cn1c(=O)n(CC(=O)NCc2ccco2)c(=O)c2sccc21	none
CCOC(=O)c1cnn(-c2nc(-c3ccc(C)cc3)cs2)c1C(F)(F)F	VCAM1 TNFa inh 96.3 (no result: E-sel TNF inh)
COc1ccc(C(=O)c2ccc(N(C)C)cc2)c(OC)c1	none (no result: E-sel TNF inh)
CCn1c2ccc(/C(C)=N\O)cc2c2cc(/C(C)=N\O)ccc21	E-sel TNF inh 100
CCOc1ccc(C2/C(=C(\O)c3c(C)[nH]c(C(=O)OC)c3C)C(=O)C(=O)N2CCN(C)C)cc1 (stereo unspecified)	VCAM1 TNFa inh 92 (no result: E-sel TNF inh)
COC(=O)c1ccc(C(=O)OC)c(NC(=O)C(C)(C)C)c1	none (no result: HUVEC tox TNFa, F-actin modifier, VCAM1 TNFa inh)
CCCC(C(=O)NC1CCCC1)N(CC1CCCO1)C(=O)c1snc(C(N)=O)c1N (stereo unspecified)	none (no result: E-sel TNF inh)
CCOC(=O)c1cnc(-n2nc(C)cc2C)nc1NCCO	none
Cc1nnc(N/N=C/c2cccc(OCc3ccc(Cl)c(Cl)c3)c2)n1N	none (no result: HUVEC tox TNFa, F-actin modifier, VCAM1 TNFa inh)
CCCS(=O)(=O)C(=C(Nc1ccccc1)Nc1ccccc1)S(=O)(=O)CCC	none
C=CCNC(=O)COC(=O)/C=C/c1cccs1	none (no result: HUVEC tox TNFa, F-actin modifier, VCAM1 TNFa inh)
O=C(Nc1ccccc1)N1CCn2c1nc1ccccc12	none
O=C(NNc1nc2ccccc2s1)Nc1ccccc1	E-sel TNF inh 62.3 (no result: HUVEC tox TNFa, F-actin modifier, VCAM1 TNFa inh)
Cc1ccc(C2(O)CN(c3ccccc3C)C3=[N+]2CCS3)cc1 (stereo unspecified)	E-sel TNF inh 63.7 (no result: HUVEC tox TNFa, F-actin modifier, VCAM1 TNFa inh)
O=C(Nc1ccc(Cl)cc1)Nc1nnc(CSc2ccc(Cl)cc2)s1	E-sel TNF inh 64.0 (no result: HUVEC tox TNFa, F-actin modifier, VCAM1 TNFa inh)
O=C1c2cccc3c([N+](=O)[O-])ccc(c23)C(=O)N1c1ccccn1	none
Clc1ccc(CNc2ccc3nnc(-c4ccccc4)n3n2)cc1	E-sel TNF inh 76.1 (no result: HUVEC tox TNFa, F-actin modifier, VCAM1 TNFa inh)
Cc1cccc(OCC(=O)Nc2cc(C)ccc2O)c1	VCAM1 TNFa inh 58
O=C(c1cccc(F)c1)N1CCN(c2cc(N3CCCCC3)c(F)cc2[N+](=O)[O-])CC1	E-sel TNF inh 50.9
Brc1ccc(C2=Nn3c(nnc3-c3cccnc3)SC2)s1	none
CCSc1ccc(C(=O)Nc2ccc(Br)cn2)cc1[N+](=O)[O-]	none (no result: HUVEC tox TNFa, F-actin modifier, VCAM1 TNFa inh)
C=CCn1c(SCC(=O)Nc2ccccc2OC)nnc1-c1ccccn1	none
O=C(Nc1cccc(Br)c1)c1ccc(OC2CSC2)cc1	none (no result: HUVEC tox TNFa, F-actin modifier, VCAM1 TNFa inh)
Cc1ccc(N2C(=O)CSC2c2cccnc2)cc1F (stereo unspecified)	none (no result: E-sel TNF inh)
O=c1[nH]c(CN2CCCCC2)nc2c1C1(CCCC1)Cc1ccccc1-2	none
COc1ccccc1C(=O)NC(CCSC)C(=O)NCC(c1ccco1)N(C)C (stereo unspecified)	none (no result: E-sel TNF inh)
C=CCNC(=O)/C=C/c1cccs1	E-sel TNF inh 93.9 (no result: HUVEC tox TNFa, F-actin modifier, VCAM1 TNFa inh)
CN(C)/C=N/C(=S)Nc1ccc(Br)cc1F	none
Cn1c(SCC(=O)N2CCOCC2)nnc1-c1cccc(NC(=O)c2ccccc2)c1	E-sel TNF inh 63.8
COc1ccc(C(=O)NCCNC(C)=O)cc1S(=O)(=O)NCc1ccc(Cl)cc1	E-sel TNF inh 57.1
CCC(C)(C)n1nnnc1C(c1ccc(OC)c(OC)c1)N1CCN(c2cccc(OC)c2)CC1 (stereo unspecified)	none
CCN(CC)c1ccc(NC(=O)C2CC3CCC2C3)cc1 (stereo unspecified)	E-sel TNF inh 96.2 (no result: HUVEC tox TNFa, F-actin modifier, VCAM1 TNFa inh)
C=CCSc1nc2ccccc2n1C(=O)/C=C/c1cc(OC)c(OC)c(OC)c1	VCAM1 TNFa inh 92.3, E-sel TNF inh 66.5
Nc1ccc2c3c(cccc13)CC2	F-actin modifier 50.8 (no result: E-sel TNF inh)
CCc1ccc(N2CC(C(=O)NCc3ccco3)CC2=O)cc1 (stereo unspecified)	none
O=C(/C=C/c1ccccc1)Nc1ncn[nH]1	E-sel TNF inh 60
COC(=O)C(NC(=O)c1ccccc1)c1ccccc1 (stereo unspecified)	E-sel TNF inh 60.5
CCn1c(=O)cc(SCC(=O)N2CCN(C3CCCCC3)CC2)c2ccccc21	E-sel TNF inh 67
COc1cccc(CNC(=O)C2CCN(S(=O)(=O)c3c(C)nn(C)c3C)CC2)c1	none
O=c1ccn(-c2cccc(C(F)(F)F)c2)nc1-c1ccn(-c2cccc(Cl)c2)n1	none
O=C1c2cccc(OCC(=O)N3CCCc4ccccc43)c2CCN1Cc1ccccc1	none (no result: HUVEC tox TNFa, F-actin modifier, VCAM1 TNFa inh)
Cc1cc(C(=O)Nc2nc3c(s2)CCCC3)no1	E-sel TNF inh 40 (no result: F-actin modifier)
O=C(NCc1ccco1)c1cccc(-c2nnc(-c3ccccc3)o2)c1	none
CCC(=O)N1CCN(CCN=CC2=C(O)CC(c3ccc(OC)cc3)CC2=O)CC1 (stereo unspecified)	none (no result: HUVEC tox TNFa, F-actin modifier, VCAM1 TNFa inh)
Cc1cc(-c2c(C)[nH]n(-c3ccccc3)c2=O)n(-c2ccccc2)n1	E-sel TNF inh 100
Nc1nnc(CSCc2ccc(F)cc2)s1	none (no result: HUVEC tox TNFa, F-actin modifier, VCAM1 TNFa inh)
COC(=O)c1cc(COc2ccc3c4c(c(=O)oc3c2)CCC4)c(C)o1	none
COc1ccc(OC(=O)CCc2c[nH]c3ccccc23)cc1	none (no result: HUVEC tox TNFa, F-actin modifier, VCAM1 TNFa inh)
COc1ccccc1N1C(=O)CCC1(C#N)c1ccc(Br)cc1 (stereo unspecified)	none
COC(=O)N/N=C\c1ccc(-c2cc(Cl)c(Cl)cc2Cl)o1	none (no result: HUVEC tox TNFa, F-actin modifier, VCAM1 TNFa inh)
NC(=S)N/N=C/c1ccc(-c2ccc(Cl)c(Cl)c2)o1	VCAM1 TNFa inh 67.8
CCC(C)(C)n1nnnc1C(c1ccc(OC)c(OC)c1)N1CCN(c2ccccc2)CC1 (stereo unspecified)	E-sel TNF inh 83.3
CC(C)(C)NC(=O)COC(=O)Cc1ccc(Cl)cc1	none
Cc1cccc(OCCCC(=O)O)c1	E-sel TNF inh 65
COc1ccc(C2(CNC(=O)CCC(=O)O)CCCC2)cc1	none
CCOc1ccccc1C1CC(c2ccc(Br)cc2)Nc2nc(N)nn21 (stereo unspecified)	none (no result: E-sel TNF inh)
CCC(=O)NCCCc1nc2ccccc2n1Cc1ccccc1F	none (no result: HUVEC tox TNFa, F-actin modifier, VCAM1 TNFa inh)
Cc1ccccc1CS(=O)(=O)c1nnc([C@H](CC(C)C)NC(=O)OC(C)(C)C)o1	E-sel TNF inh 98.7

Source: PubChem BioAssay
